Laboratory results published in PubChem BioAssay AID1159580 (chemical genetic matrix, 2015).
“And” between values parts separate entries of the source, which are not always exact repeats. Identical values can stand only once. Out of some 5,500 compounds screened, about 2,000 (36%) were called active. About 18% were inconclusive and are not listed. No stated cut-off is given here; in the data, active means normalized growth mostly below about 0.91 (no sharp cut-off); inconclusive means no clear call, values can overlap the other calls; inactive means mostly above about 0.92. The list shows a part of the results.

Assay: chemical genetic growth profiling, strain panel (AID 1159580);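 further: tested at 20 µM; growth read once vehicle control cultures reached saturation at 30 °C; 1 = growth at the plate median or of vehicle wells; lower values mean less growth of the strain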
Conditions: S. cerevisiae deletion strains, growth OD

Measured: normalized growth

C[N+](C)(C)CCOC(N)=O
inactive: locus YAL013W, strain DEP1, active compounds read low 1.01 | locus YAL021C, strain ccr4, active compounds read low 1.03 | locus YAL026C, strain drs2, active compounds read low 1.01 | locus YAL030W, strain snc1, active compounds read low 1.01 | locus YAL040C, strain CLN3, active compounds read low 1.05 | locus YBL061C, strain skt5, active compounds read low 1.03 | locus YBR009C, strain hhf1, active compounds read low 0.997 | locus YBR021W, strain FUR4, active compounds read low 1.06 | locus YBR023C, strain chs3, active compounds read low 1.02 | locus YBR171W, strain sec66, active compounds read low 1.02 | locus YBR229C, strain ROT2, active compounds read low 1.01 | locus YBR231C, strain swc5, active compounds read low 1.02 | locus YBR279W, strain paf1, active compounds read low 1.01 | locus YCL011C, strain gbp2, active compounds read low 1.01 | locus YCL016C, strain dcc1, active compounds read low 1.03 | locus YCL029C, strain bik1, active compounds read low 0.973 | locus YCL061C, strain MRC1 (second series), active compounds read low 0.987 | locus YCL069W, strain vba3, active compounds read low 1.03 | locus YCR088W, strain abp1, active compounds read low 1.01 | locus YDL005C, strain med2, active compounds read low 1.03 | locus YDL035C, strain GPR1, active compounds read low 1.04 | locus YDL040C, strain nat1, active compounds read low 1.02 | locus YDL074C, strain BRE1, active compounds read low 0.995 | locus YDL101C, strain DUN1, active compounds read low 0.986 | locus YDL185W, strain tfp1, active compounds read low 0.953 | locus YDL192W, strain arf1, active compounds read low 0.976 | locus YDR001C, strain nth1, active compounds read low 1.02 | locus YDR069C, strain doa4, active compounds read low 1.01 | locus YDR101C, strain arx1, active compounds read low 1 | locus YDR137W, strain rgp1, active compounds read low 1.04 | locus YDR150W, strain NUM1, active compounds read low 1.01 | locus YDR159W, strain sac3, active compounds read low 1.02 | locus YDR162C, strain NBP2, active compounds read low 1.03 | locus YDR195W, strain ref2 1.06 | locus YDR297W, strain sur2, active compounds read low 1.02 | locus YDR318W, strain mcm21, active compounds read low 0.987 | locus YDR334W, strain swr1, active compounds read low 1.02 | locus YDR335W, strain msn5, active compounds read low 1.03 | locus YDR388W, active compounds read low 0.984 | locus YDR392W, strain spt3, active compounds read low 1.02 | locus YDR502C, strain sam2, active compounds read low 0.99 | locus YEL003W, strain gim4, active compounds read low 1.02 | locus YEL037C, strain rad23, active compounds read low 1.02 | locus YEL061C, strain CIN8 (second series), active compounds read low 1.01 | locus YEL061C, strain CIN8, active compounds read low 1 | locus YER002W, strain NOP16, active compounds read low 0.986 | locus YER015W, strain faa2, active compounds read low 1.03 | locus YER016W, strain bim1, active compounds read low 1.01 | locus YER110C, active compounds read low 0.944 | locus YER111C, strain swi4, active compounds read low 1.03 | locus YER155C, strain BEM2 (second series), active compounds read low 1.03 | locus YER155C, strain BEM2, active compounds read low 0.991 | locus YER167W, strain BCK2, active compounds read low 1.01 | locus YFR010W, strain ubp6, active compounds read low 1.02 | locus YGL078C, strain dbp3, active compounds read low 0.986 | locus YGL086W, strain mad1, active compounds read low 1 | locus YGL167C, strain pmr1, active compounds read low 1.03 | locus YGL173C, strain kem1, active compounds read low 1.02 | locus YGL227W, strain vid30, active compounds read low 1.01 | locus YGL240W, strain doc1, active compounds read low 1.02 | locus YGL248W, strain PDE1, active compounds read low 1.01 | locus YGL253W, strain hxk2, active compounds read low 1.02 | locus YGR078C, strain PAC10, active compounds read low 0.992 and 0.993 | locus YGR135W, strain pre9, active compounds read low 0.978 | locus YGR252W, strain gcn5, active compounds read low 1.07 | locus YHR013C, strain ard1, active compounds read low 1.04 | locus YHR027C, strain rpn1, active compounds read low 1.01 | locus YHR030C, strain SLT2, active compounds read low 1.01 and 0.989 | locus YHR079C, strain IRE1 (second series), active compounds read low 0.962 | locus YHR079C, strain IRE1, active compounds read low 0.998 | locus YHR094C, strain hxt1, active compounds read low 0.976 | locus YHR129C, strain ARP1, active compounds read low 1 | locus YHR142W, strain chs7, active compounds read low 1.02 | locus YHR200W, strain rpn10, active compounds read low 0.979 | locus YIL066C, strain RNR3, active compounds read low 1.02 | locus YIL073C, strain SPO22, active compounds read low 0.927 | locus YIL125W, strain kgd1, active compounds read low 0.986 | locus YIR030C, strain dcg1, active compounds read low 0.959 | locus YJL092W, strain hpr5, active compounds read low 1.01 | locus YJL095W, strain BCK1 (second series), active compounds read low 1.03 | locus YJL095W, strain BCK1, active compounds read low 0.981 and 0.988 | locus YJL115W, strain asf1, active compounds read low 1.02 | locus YJL129C, strain trk1, active compounds read low 1.02 | locus YJL134W, strain LCB3, active compounds read low 1 | locus YJL164C, strain tpk1, active compounds read low 1.01 | locus YJL166W, strain qcr8, active compounds read low 0.992 | locus YJL168C, strain set2, active compounds read low 0.986 | locus YJL187C, strain SWE1 (second series), active compounds read low 0.986 | locus YJL187C, strain SWE1, active compounds read low 1.02 | locus YJR043C, strain POL32, active compounds read low 1.05 | locus YJR066W, strain TOR1, active compounds read low 0.999 | locus YJR075W, strain HOC1, active compounds read low 0.989 | locus YKL009W, strain mrt4, active compounds read low 0.957
